The values below come from the supplement of paper PMC12067093, “Discovery and optimisation of a covalent ligand for TRIM25 and its application to targeted protein ubiquitination” (Chemical Science, 2025).

Of roughly 21,000 targets only a part is listed; those with the largest changes were picked by preference.

Compound in this assay: CC1Cc2ccccc2N1C(=O)C1CCCN(C1)C(=O)CCl (mixture of isomers) [TRIM25 ligand 11 (diastereomer mixture)]
The assay is described as follows: probe-labelled cysteine peptide fold change vs DMSO (competition) (log2 fold change); higher = less target engagement (more negative = stronger competition). The following applies: THP-1, incubation time: 4 h.
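Further: competitive chemoproteomic profiling in live THP-1 cells with an iodoacetamide desthiobiotin (IA-DTB) probe, comparing probe-labelled peptide intensities in compound-treated cells against DMSO-treated controls.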

UniProt Q13724, sequence (Q13724 whole entry, looked up): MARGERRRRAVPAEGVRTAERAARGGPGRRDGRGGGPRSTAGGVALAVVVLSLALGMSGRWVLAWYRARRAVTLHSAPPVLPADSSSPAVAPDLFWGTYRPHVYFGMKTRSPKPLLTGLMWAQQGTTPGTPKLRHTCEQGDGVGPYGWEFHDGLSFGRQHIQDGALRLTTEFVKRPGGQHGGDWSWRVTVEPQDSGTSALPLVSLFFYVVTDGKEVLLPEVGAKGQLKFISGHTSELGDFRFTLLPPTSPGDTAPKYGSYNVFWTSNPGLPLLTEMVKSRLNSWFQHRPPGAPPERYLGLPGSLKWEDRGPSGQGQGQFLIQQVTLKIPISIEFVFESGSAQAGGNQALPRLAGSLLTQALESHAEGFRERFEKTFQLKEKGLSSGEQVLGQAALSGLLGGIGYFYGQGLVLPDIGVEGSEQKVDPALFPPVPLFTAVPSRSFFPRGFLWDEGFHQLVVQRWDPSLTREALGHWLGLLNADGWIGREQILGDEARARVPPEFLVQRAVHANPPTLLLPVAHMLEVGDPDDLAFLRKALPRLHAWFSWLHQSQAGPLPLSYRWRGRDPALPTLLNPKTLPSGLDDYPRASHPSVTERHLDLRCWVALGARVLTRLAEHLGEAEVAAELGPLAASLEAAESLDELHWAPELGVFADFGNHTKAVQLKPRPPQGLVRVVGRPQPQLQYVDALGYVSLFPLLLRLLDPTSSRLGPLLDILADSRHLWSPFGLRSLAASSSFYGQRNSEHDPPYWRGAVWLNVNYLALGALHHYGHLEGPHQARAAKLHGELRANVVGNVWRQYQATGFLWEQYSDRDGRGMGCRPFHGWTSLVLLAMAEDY
UniProt P46013, sequence (P46013 whole entry, looked up): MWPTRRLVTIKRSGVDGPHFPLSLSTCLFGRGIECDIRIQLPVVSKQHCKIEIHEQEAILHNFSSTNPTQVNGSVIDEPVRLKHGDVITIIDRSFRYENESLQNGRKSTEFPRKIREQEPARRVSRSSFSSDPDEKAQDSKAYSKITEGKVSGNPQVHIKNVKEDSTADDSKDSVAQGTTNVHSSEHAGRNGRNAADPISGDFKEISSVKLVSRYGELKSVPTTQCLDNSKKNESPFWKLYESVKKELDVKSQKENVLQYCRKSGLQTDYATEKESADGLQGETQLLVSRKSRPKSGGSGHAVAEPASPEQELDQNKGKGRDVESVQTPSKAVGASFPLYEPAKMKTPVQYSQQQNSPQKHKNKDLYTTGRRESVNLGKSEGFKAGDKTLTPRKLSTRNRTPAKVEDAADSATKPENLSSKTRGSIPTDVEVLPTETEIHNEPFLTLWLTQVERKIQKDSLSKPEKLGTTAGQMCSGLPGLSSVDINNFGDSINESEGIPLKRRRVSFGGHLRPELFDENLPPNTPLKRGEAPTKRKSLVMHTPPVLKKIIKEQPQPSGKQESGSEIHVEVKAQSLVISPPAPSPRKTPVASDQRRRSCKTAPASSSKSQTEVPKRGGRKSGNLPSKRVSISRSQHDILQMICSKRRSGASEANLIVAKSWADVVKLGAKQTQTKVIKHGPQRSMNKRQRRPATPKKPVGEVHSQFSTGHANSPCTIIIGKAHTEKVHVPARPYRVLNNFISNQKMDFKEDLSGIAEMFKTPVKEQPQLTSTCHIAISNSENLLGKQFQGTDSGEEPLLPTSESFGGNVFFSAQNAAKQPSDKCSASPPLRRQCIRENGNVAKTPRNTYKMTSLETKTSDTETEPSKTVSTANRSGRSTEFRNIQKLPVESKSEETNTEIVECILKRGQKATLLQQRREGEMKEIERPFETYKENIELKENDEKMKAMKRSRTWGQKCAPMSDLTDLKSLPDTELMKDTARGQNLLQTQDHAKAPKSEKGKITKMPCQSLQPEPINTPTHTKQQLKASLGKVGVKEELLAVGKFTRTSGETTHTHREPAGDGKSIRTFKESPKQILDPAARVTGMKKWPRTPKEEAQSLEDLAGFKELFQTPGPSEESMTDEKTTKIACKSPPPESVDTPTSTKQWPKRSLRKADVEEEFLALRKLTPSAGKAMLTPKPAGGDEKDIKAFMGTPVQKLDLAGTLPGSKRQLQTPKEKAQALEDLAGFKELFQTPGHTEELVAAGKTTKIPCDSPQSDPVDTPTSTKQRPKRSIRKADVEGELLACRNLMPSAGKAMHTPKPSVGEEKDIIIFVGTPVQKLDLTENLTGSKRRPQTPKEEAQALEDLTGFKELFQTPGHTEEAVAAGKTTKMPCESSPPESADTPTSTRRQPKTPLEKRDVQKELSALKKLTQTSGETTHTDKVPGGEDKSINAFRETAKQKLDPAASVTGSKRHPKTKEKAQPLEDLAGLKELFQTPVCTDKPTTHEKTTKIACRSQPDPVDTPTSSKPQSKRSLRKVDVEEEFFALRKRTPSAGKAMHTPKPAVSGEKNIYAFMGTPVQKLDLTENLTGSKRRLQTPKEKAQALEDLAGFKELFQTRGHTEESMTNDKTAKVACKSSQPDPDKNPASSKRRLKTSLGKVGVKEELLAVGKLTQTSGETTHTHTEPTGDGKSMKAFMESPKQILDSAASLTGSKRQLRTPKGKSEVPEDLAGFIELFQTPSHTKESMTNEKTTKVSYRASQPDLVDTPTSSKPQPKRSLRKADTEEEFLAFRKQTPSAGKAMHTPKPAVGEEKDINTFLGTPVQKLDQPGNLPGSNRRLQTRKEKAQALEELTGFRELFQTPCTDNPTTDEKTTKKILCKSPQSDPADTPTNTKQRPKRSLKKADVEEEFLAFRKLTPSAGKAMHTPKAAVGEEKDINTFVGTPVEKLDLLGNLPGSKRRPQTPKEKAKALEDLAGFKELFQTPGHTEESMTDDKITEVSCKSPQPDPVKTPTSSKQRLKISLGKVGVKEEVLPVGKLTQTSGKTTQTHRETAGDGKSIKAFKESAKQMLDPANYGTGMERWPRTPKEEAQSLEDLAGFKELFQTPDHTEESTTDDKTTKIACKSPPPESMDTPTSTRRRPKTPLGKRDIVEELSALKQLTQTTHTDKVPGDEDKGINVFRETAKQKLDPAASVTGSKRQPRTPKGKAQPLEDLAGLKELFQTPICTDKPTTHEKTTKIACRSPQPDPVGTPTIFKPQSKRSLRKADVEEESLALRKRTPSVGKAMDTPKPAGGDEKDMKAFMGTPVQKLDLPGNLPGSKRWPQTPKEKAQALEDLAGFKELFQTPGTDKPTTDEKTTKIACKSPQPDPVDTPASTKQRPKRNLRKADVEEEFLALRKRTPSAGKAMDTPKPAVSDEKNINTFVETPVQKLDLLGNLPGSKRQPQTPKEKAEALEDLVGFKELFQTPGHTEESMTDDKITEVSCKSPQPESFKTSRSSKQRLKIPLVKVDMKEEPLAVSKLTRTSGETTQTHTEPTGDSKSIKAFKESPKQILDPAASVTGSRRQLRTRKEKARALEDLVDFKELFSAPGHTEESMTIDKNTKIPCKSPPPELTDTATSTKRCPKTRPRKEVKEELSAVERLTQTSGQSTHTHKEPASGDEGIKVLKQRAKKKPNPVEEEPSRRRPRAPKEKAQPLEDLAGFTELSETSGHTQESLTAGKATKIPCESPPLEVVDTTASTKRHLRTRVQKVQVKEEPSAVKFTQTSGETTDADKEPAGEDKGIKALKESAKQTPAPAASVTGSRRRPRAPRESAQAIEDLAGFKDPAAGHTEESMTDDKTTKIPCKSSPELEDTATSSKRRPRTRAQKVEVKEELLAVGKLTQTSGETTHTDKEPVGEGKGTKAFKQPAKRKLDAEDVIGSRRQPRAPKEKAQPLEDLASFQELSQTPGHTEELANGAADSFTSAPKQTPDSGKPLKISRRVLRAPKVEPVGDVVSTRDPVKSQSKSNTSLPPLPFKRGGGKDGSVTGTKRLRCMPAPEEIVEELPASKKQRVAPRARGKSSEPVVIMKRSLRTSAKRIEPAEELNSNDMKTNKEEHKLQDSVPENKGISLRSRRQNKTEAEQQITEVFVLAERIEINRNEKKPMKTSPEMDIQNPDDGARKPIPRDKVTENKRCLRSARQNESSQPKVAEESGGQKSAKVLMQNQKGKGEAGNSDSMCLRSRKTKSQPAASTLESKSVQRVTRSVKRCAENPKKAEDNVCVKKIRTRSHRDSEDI
UniProt B0I1T2, sequence (B0I1T2 whole entry, looked up): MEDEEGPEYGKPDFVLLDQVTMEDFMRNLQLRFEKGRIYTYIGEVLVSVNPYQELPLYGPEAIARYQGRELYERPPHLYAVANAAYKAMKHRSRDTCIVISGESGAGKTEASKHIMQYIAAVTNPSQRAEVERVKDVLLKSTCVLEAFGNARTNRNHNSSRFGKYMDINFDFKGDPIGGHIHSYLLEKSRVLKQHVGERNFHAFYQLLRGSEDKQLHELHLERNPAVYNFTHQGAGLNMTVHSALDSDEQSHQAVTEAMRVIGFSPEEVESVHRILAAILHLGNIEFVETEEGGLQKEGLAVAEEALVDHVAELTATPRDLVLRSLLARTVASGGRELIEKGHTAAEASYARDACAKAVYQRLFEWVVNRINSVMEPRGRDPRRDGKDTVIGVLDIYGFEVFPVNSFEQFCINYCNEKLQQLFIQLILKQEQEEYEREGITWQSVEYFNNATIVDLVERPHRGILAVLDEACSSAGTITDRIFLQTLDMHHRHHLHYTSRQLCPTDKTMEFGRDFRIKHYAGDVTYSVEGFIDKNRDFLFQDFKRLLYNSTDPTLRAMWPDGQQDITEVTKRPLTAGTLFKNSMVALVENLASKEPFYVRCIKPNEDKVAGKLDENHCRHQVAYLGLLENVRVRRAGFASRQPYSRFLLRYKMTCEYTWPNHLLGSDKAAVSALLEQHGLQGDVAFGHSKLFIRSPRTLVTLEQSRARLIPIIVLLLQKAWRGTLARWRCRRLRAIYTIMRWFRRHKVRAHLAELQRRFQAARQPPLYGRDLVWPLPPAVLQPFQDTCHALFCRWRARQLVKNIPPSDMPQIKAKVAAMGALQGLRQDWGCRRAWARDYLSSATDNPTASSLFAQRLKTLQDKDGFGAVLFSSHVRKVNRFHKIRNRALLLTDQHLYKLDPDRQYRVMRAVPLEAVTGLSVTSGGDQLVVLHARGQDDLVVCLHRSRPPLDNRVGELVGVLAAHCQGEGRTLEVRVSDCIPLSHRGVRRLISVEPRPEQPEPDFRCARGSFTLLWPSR

“MCM5_P33992_221_CVDFQTLK (UniProt P33992)”: the “probe-labelled cysteine peptide fold change” value (10 µM) is -0.0141 and the “probe-labelled cysteine peptide fold change” value (50 µM) came out at 0.0951.

On to “MTM1_Q13496_242_CSQPLVGMSGKR (UniProt Q13496)”, for which the “probe-labelled cysteine peptide fold change” value (10 µM) is -0.862 and the “probe-labelled cysteine peptide fold change” value (50 µM) is -0.255.

Turning to “MDH2_P40926_93_GCDVVVIPAGVPR (UniProt P40926)”, the “probe-labelled cysteine peptide fold change” value was -0.0615 (10 µM) and 0.0728 (50 µM).

Turning to “MYO1G_B0I1T2_618_LDENHCR (UniProt B0I1T2)”, the “probe-labelled cysteine peptide fold change” value (10 µM) came out at 0.054 and the “probe-labelled cysteine peptide fold change” value (50 µM) stood at 0.247.

As for “MED7_O43513_223_DAALCVLIDEMNERP (UniProt O43513)”, the “probe-labelled cysteine peptide fold change” value was 0.0565 (10 µM) and -0.131 (50 µM).

As for “MTF2_Q9Y483_133_CGQGYHQLCHTPHIDSSVIDSDEK (UniProt Q9Y483)”, the “probe-labelled cysteine peptide fold change” value is, setting by setting: (10 µM) 0.12; (50 µM) 0.228.

For “NAPA_P54920_103_KADPQEAINCLMR (UniProt P54920)”, the “probe-labelled cysteine peptide fold change” value (10 µM) was found to be 0.0661 and the “probe-labelled cysteine peptide fold change” value (50 µM) stood at 0.0556.

“MCU_Q8NE86_97_CQFTLKPISDSVGVFLR (UniProt Q8NE86)”: the “probe-labelled cysteine peptide fold change” value runs as follows: (10 µM) -0.212; (50 µM) -0.196.

In the case of “MATR3_P43243_296_GYPHLCSICDLPVHSNK (UniProt P43243)”, the “probe-labelled cysteine peptide fold change” value by setting is: (10 µM) -0.0503; (50 µM) 0.00253.

Consider “MKI67_P46013_773_EQPQLTSTCHIAISNSENLLGK (UniProt P46013)”, for which the “probe-labelled cysteine peptide fold change” value is, setting by setting: (10 µM) 0.234; (50 µM) -0.0412.

Consider “MAD1L1_Q9Y6D9_662_LTSLYAEHPGDCLIFK (UniProt Q9Y6D9)”, for which the “probe-labelled cysteine peptide fold change” value is, setting by setting: (10 µM) 0.00589; (50 µM) -0.0309.

With “NCAPG2_Q86XI2_776_NRECLLSAPR (UniProt Q86XI2)”, the “probe-labelled cysteine peptide fold change” value by setting is: (10 µM) -0.0525; (50 µM) -0.00285.

Consider “NBAS_A2RRP1_1634_QLHCYNER (UniProt A2RRP1)”, for which the “probe-labelled cysteine peptide fold change” value (10 µM) came out at 0.000992 and the “probe-labelled cysteine peptide fold change” value (50 µM) was -0.0554.

With “MAVS_Q7Z434_33_NFSNFCNVDVVEILPYLPCLTAR (UniProt Q7Z434)”, the “probe-labelled cysteine peptide fold change” value reads like this: (10 µM) 0.142; (50 µM) 0.343.

For “MAP4K2_Q12851_302_ASDPHLGTPSPEDCELETYDMFPDTIHSR (UniProt Q12851)”, the “probe-labelled cysteine peptide fold change” value by setting is: (10 µM) -0.0289; (50 µM) -0.161.

On to “MFN1_Q8IWA4_513_LCSDFQEDIVFR (UniProt Q8IWA4)”, for which the “probe-labelled cysteine peptide fold change” value (10 µM) was found to be 0.257 and the “probe-labelled cysteine peptide fold change” value (50 µM) amounted to 0.355.

As to “LSS_P48449_484_LCDAVAVLLNMR (UniProt P48449)”, the “probe-labelled cysteine peptide fold change” value (10 µM) is -0.0996 and the “probe-labelled cysteine peptide fold change” value (50 µM) is -0.128.

Regarding “MPG_P29372_56_AGQPHSSSDAAQAPAEQPHSSSDAAQAPCPR (UniProt P29372)”, the “probe-labelled cysteine peptide fold change” value was 0.193 (10 µM) and -0.822 (50 µM).

Turning to “MCM2_P49736_624_CTVIAAANPIGGR (UniProt P49736)”, the “probe-labelled cysteine peptide fold change” value runs as follows: (10 µM) 0.0682; (50 µM) 0.0292.

With “LYAR_Q9NX58_6+9_VFFTCNACGESVKK (UniProt Q9NX58)”, the “probe-labelled cysteine peptide fold change” value runs as follows: (10 µM) -0.135; (50 µM) -0.2.

In the case of “NAE1_Q13564_384_LLCSNSAFLR (UniProt Q13564)”, the “probe-labelled cysteine peptide fold change” value is, setting by setting: (10 µM) -0.025; (50 µM) -0.00331.

Turning to “MDN1_Q9NU22_1394_ALEFGEPVLLVGDTGCGK (UniProt Q9NU22)”, the “probe-labelled cysteine peptide fold change” value (10 µM) was -0.0161 and the “probe-labelled cysteine peptide fold change” value (50 µM) was found to be 0.145.

For “MRM3_Q9HC36_309_ASDHGWVCDQR (UniProt Q9HC36)”, the “probe-labelled cysteine peptide fold change” value by setting is: (10 µM) 0.135; (50 µM) -0.1.

Regarding “MACF1_Q9UPN3_5309_DCDVQGLEHDMEEINAR (UniProt Q9UPN3)”, the “probe-labelled cysteine peptide fold change” value reads like this: (10 µM) 0.136; (50 µM) -0.0387.

Turning to “METAP1_P53582_255_KLVQTTYECLMQAIDAVKPGVR (UniProt P53582)”, the “probe-labelled cysteine peptide fold change” value is, setting by setting: (10 µM) -0.564; (50 µM) -0.516.

With “MRTO4_Q9UKD2_176_RGVVTLLSDYEVCK (UniProt Q9UKD2)”, the “probe-labelled cysteine peptide fold change” value is, setting by setting: (10 µM) 0.091; (50 µM) -0.0317.

For the target “MOGS_Q13724_137_HTCEQGDGVGPYGWEFHDGLSFGR (UniProt Q13724)”, the “probe-labelled cysteine peptide fold change” value is -0.0183 (10 µM) and -0.127 (50 µM).

With “MYH9_P35579_896_LQLQEQLQAETELCAEAEELRAR (UniProt P35579)”, the “probe-labelled cysteine peptide fold change” value is, setting by setting: (10 µM) -0.566; (50 µM) -0.0747.

Take “METAP2_P50579_263_IIDCAFTVTFNPK (UniProt P50579)”: the “probe-labelled cysteine peptide fold change” value (10 µM) amounted to 0.0495 and the “probe-labelled cysteine peptide fold change” value (50 µM) worked out at 0.114.

In the case of “MED13L_Q71F56_1457_LGQHKPICK (UniProt Q71F56)”, the “probe-labelled cysteine peptide fold change” value was -0.182 (10 µM) and -0.263 (50 µM).

As to “MBIP_Q9NS73_243_DCGNQAVEER (UniProt Q9NS73)”, the “probe-labelled cysteine peptide fold change” value runs as follows: (10 µM) -0.0155; (50 µM) -0.0072.

With “MRPS34_P82930_93_SWLWQHDEPCYWR (UniProt P82930)”, the “probe-labelled cysteine peptide fold change” value is, setting by setting: (10 µM) 0.0173; (50 µM) 0.142.

In the case of “MED1_Q15648_302_WTPSFSSITSANSVDLPACFFLK (UniProt Q15648)”, the “probe-labelled cysteine peptide fold change” value is, setting by setting: (10 µM) -0.00458; (50 µM) 0.123.

In the case of “MTPAP_Q9NVV4_324_FSHQASGFQCDLTTNNR (UniProt Q9NVV4)”, the “probe-labelled cysteine peptide fold change” value (10 µM) is 0.592 and the “probe-labelled cysteine peptide fold change” value (50 µM) amounted to 0.896.

With “MAP10_Q9P2G4_605_TVDCSK (UniProt Q9P2G4)”, the “probe-labelled cysteine peptide fold change” value (10 µM) is -0.174 and the “probe-labelled cysteine peptide fold change” value (50 µM) is -0.0642.

Turning to “LTA4H_P09960_26_CSVDFTR (UniProt P09960)”, the “probe-labelled cysteine peptide fold change” value is -0.0535 (10 µM) and -0.00265 (50 µM).

As for “MTMR3_Q13615_81_ESLVNVPLQLIESVECR (UniProt Q13615)”, the “probe-labelled cysteine peptide fold change” value (10 µM) came to 0.553 and the “probe-labelled cysteine peptide fold change” value (50 µM) was -0.00809.

For the target “MICAL2_O94851_1059_PHFIHCK (UniProt O94851)”, the “probe-labelled cysteine peptide fold change” value was determined as 0.00568 (10 µM) and 0.0284 (50 µM).

“MED15_Q96RN5_618_QQYLCQPLLDAVLANIR (UniProt Q96RN5)”: the “probe-labelled cysteine peptide fold change” value by setting is: (10 µM) -0.00606; (50 µM) 0.36.

For the target “METTL5_Q9NRN9_107+110_NAEEFELTNIDMVQCDVCLLSNR (UniProt Q9NRN9)”, the “probe-labelled cysteine peptide fold change” value reads like this: (10 µM) -0.067; (50 µM) -0.00432.

On to “NAA10_P41227_17+21_NARPEDLMNMQHCNLLCLPENYQMK (UniProt P41227)”, for which the “probe-labelled cysteine peptide fold change” value runs as follows: (10 µM) -0.0777; (50 µM) -0.156.
